# System: VDR:RXRa (NR concentration 270 nM, RXRa partner concentration 90 nM)
# Experiment: PBM binding z-score (relative to random genomic background probes); higher = stronger binding; sequences stand for … in GC…GCGATTGACAGCGTAGAATGAAGG
# Procedure: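 Protein-binding microarray (Agilent 4x180K custom design, double-stranded 60-nt probes: 5' GC cap, 34-nt variable region, 24-nt constant primer region; full probe sequence given). Purified or IVT nuclear receptor:RXRα heterodimers (3:1 NR:RXRα, mostly 270:90 nM) or homodimers were incubated for 1 h in PBS with 2% milk and no ligand, then detected with Alexa488 antibodies. Fluorescence from o1-orientation probes (~5 replicates averaged) was converted to z-scores against 500 random hg19 background probes. Variable regions are seed direct-repeat (DR0–DR5) sites, all their single-nucleotide variants and half-site ablations.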
row,Sequence,PBM binding z-score
1,GCTAGCGGGCCATTTGGGTCACTCAATGACGGGC,0.753
2,CAAACTAGGTCACACAGGTCAAAGTCCGTGCGTA,6.73
3,ACTAGCAGGCCAAGTTTGGGTCAGTCAAACAAAG,0.056
4,TAGCCTAGCTCATTGGGCCAGTATAGTACGCATC,-0.69
5,CCTATTGGGCCACGAAAGGTCATTGATTCAGTGA,4.16
6,ACTAGCAGGCCAAGTTAGGGTCACTCAAACAAAG,3.15
7,CCGAGTAGGTTATGGGGCATTCAAGCAACGGTGA,-0.183
8,CATACAGGGTCAGCTAGGCCAAAGTAGGGACGGC,4.73
9,GGAACGAGGGCAGTCGAGTTGATAGCATGGCGAT,1.22
10,ATCTCTAGGTAACAAGTTCTGTGAAAGAGAGGAC,0.359
11,CGAACTAGGTCATCCAGGACTGTGAATACATTGA,2.81
12,TCTATTAGTTGAAGGGCTACCGACGAGTCCGTTT,0.745
13,CGAACTAGGTCATCCAGGACAGTGGATACATTGA,4.5
14,CAAACTAGGTCAAGGTCAATGTCGGTTTGTGCCA,4.81
15,GCGACTGGGGCATCCGCAGGTTACCATAACTTAA,-0.12
16,CCAGATAGGTGAAAGGTAACTCAGTCTGGTACGC,0.921
17,CGTCCAAGGTCAAGGTCGGTGAAAGAGACTCGAA,4.2
18,GCTAGCAGGCCATTTGGGTCAATCAATGACGGGC,0.778
19,ATATGTAAGTTATCGGGTCATTCAGTTTGCGCAT,4.93
20,CAAGCTAGGTCACGAAAGGTCAAAGTCGAATGAC,6.88

row,Sequence,PBM binding z-score
1,GCGACTGAGGCATCAGCAGGTTACCATAACTTAA,-0.37
2,CCTTACGGGTCACTCCAGCTTATAGCATCGGAGT,2.73
3,ATCGAAAGGTCGTGATGTGAGTATACAGAAAGGC,2.98
4,CCTTACGGATCACTGACAGGTTATAGCATTTGGA,0.456
5,TCTAATTGGTCACGGAGGTCACACACGACGGGTA,6.1
6,TAGCGTAGGTCATTGGGCCAGTATAGTACGCATC,2.41
7,CGTCCAAGGACAAAGGTCAGTGAAGAGATGACGG,2.64
8,CCTACTGGGCCAAAGGTAATTGATTCCAATGCTC,-0.387
9,TGTAGTTGGTCACGGAGGTCACACACGACGGGTA,5.47
10,CCTACTGGGCCAACGTCATTGATCAGTCAAAGCA,-0.476
11,GCTCGGAGGACAAGGTCAGAACTTTGTCCGTAGA,1.37
12,GCAGACAGGTGAAACCCAGGTAACTCAGGGTGGC,-0.302
13,ATCTCTAGGTAACCGAGTTCAGTGAATGCCGAAC,5.27
14,ACTAGCAGGCCAAGGGTCATTCAAGATTAGTCCG,3.49
15,CCTAGCAGGGCAGGGTCACTCAAGCATTTCGCTT,2.88
16,GCGAGTTGGTCAGTAAAAGGTCACACACCGGTCG,4.33
17,CGTGCTAGGTCATGGTCAGCTAATCTACAGTATG,1.7
18,AGTCAAAGTTCAGGAGGAGGTAACGTAAAGCACG,2.89
19,TCTATTAGTTGATTAGGACAACCGAAACAGCGGA,1.12
20,AGAACGAGGGCAATGCGTTGATAGCACGGGTGGC,1.16

# Reference: the supplement of paper PMC6555819
